Assay outcomes: PubChem, several laboratories
Peg3 prom inh = inhibitors of Peg3 promoter | hit rate 1.7% among 360,000 | inhibition, % at 20 µM | HeLa PEG-Prom luciferase reporter, luminescence, overnight;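 active = inhibition of at least 50% at 20 µM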
KKLEB tox = CF airway cell cytotoxicity counter-screen; hit rate 0.36% among 360,000; KKLEB CF airway cells viability, ATPlite luminescence, overnight; stronger effect = lower value; cells stimulated with P. aeruginosa culture filtrate; activity change (cytotoxicity), % at 5 µM;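 active = corrected activity change at or below -50% at 5 µM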
TRPM1 prom inh = MITF TRPM1 promoter inhibition in SK-MEL-5 cells; SK-MEL-5 TRPM1 promoter luciferase, 24 h; inhibition, % at 12.5 µM; hit rate 0.83% among 330,000;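 active = mean inhibition across replicates of 60% or more, whatever share of single replicates reaches that level; inconclusive = some that reach 60%, reason not given; inactive = mean inhibition across replicates below 60%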
CF NFkB block = blocks PAF-induced NF-kB reporter in cystic fibrosis cells; KKLEB NF-kB-GFP reporter, GFP fluorescence overnight; inhibition, % at 5 µM; AID 588850; hit rate 0.86% among 360,000;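 active = at least 50% inhibition at 5 µM, scaled per plate between neutral and stimulator controls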;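 also: PAF is a Pseudomonas aeruginosa culture filtrate used as stimulus; plate controls were PAF-stimulated DMSO wells for no effect and unstimulated DMSO wells for full effect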
Shn3 3UTR inh = reduces Shn3 3'UTR luciferase signal in osteoblasts. inhibition, % at 12.5 µM. hit rate 0.52% among 360,000. Clone20 osteoblast Shn3 3'UTR firefly luciferase, 24 h;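 active = mean inhibition of at least 75% with every replicate also reaching 75%; inconclusive = mean inhibition at least 75% but some replicate below; inactive = mean inhibition below 75%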;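 also: 0% = median of neutral control wells and 100% = pilot-screen positive control compound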
HIF-2a inh = inhibitors of HIF-2a; 786-0 RCC cells HIF-2a reporter, luciferase luminescence, overnight; inhibition, % at 18.8 µM; hit rate 0.72% among 360,000;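 active = inhibition of the luminescence signal of 40% or more relative to plate controls, in a single-dose primary screen at 18.75 µM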
Mdm2-MdmX confirm = Mdm2/MdmX (human) interaction inhibition, confirmed; SaOS-2 split-luciferase Mdm2/MdmX complementation, luminescence; hit rate 99% among 740; inhibition, % at 8 µM; AID 504601; shares compounds with HIF-2a inh;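 active = mean inhibition of the luminescence signal across two replicates at or above 26 percent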
HIF-2a inh conf = HIF-2a inhibition, single concentration confirmation; shares compounds with HIF-2a inh; 786-0 RCC cells, HIF-2a luciferase reporter luminescence, overnight; inhibition, % at 18.8 µM; hit rate 56% among 1,800; AID 651580;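 active = mean inhibition across four replicates of at least 40 percent at the single tested concentration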
HIF-1a counter = counter-screen for HIF-2a inhibitors: HIF-1a inhibition in MiaPaCa-2 cells; hit rate 72% among 1,800; shares compounds with HIF-2a inh; inhibition, % at 18.8 µM; MiaPaCa-2 HIF-1a luciferase reporter, desferoxamine, overnight; AID 651589;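 active = mean inhibition of the reporter signal across four replicates at the single tested dose of 50% or more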
The depositor's hits bear a star; ? = inconclusive; · = no result shown. An excerpt weighted towards active compounds, which were near 2.8% of everything screened.

SMILES	Peg3 prom inh	KKLEB tox	TRPM1 prom inh	CF NFkB block	Shn3 3UTR inh	HIF-2a inh	HIF-2a inh conf	HIF-1a counter	others
CCN1CCN(Cc2ccc(NC(=O)c3ccc(C)c(NC(=O)c4ccnnc4)c3)cc2C(F)(F)F)CC1	6.2	-18.8	-9.3	45.9	-16.4	20.8	·	·
COc1ccccc1-c1nnc(Sc2nc([N+](=O)[O-])nn2C)o1	65.7*	-35.0	57.5	47.9	-40.4	0.4	·	·	Mdm2-MdmX confirm=97.0*
COc1cc(/C=C/C(=O)c2ccc3c(c2)OCCO3)cc(Br)c1OCC(=O)N(C)C	107.0*	-0.5	92.7*	3.6	91.8*	93.2*	91.5*	101.8*	Mdm2-MdmX confirm=101.5*
CN(CCCNC(=O)c1ccccc1F)CCCNC(=O)c1ccccc1F	8.2	-5.5	0.6	13.0	-112.0	18.0	·	·
O=C(Oc1c(Cl)cc(Cl)c2cccnc12)c1cccs1	28.6	18.2	13.2	0.6	18.2	-6.2	·	·
Oc1c(Br)cc(/C=N/Nc2ccc(Cl)nn2)cc1Br	-2.7	29.5	2.1	-20.4	-12.2	21.6	·	·
COc1cc(-c2coc3c(C(=O)NCc4ccc(N(C)C)cc4)cccc23)ccc1O	-26.9	-33.8	·	-9.0	19.0	-53.3	·	·
CCOC(=O)c1nnc(-c2ccccc2)nc1Sc1c(Cl)cccc1Cl	64.0*	-1.5	14.0	22.5	-9.1	62.5*	19.6	65.3*
O=C(/C=C\Nc1ccc(Br)cc1)c1cccnc1	-117.1	-31.7	-37.3	-17.2	-37.8	-115.1	·	·
CCSc1ccc(-c2cc(NC=O)c3ncc(-c4cccc(C(=O)NCCN(C)C)c4)n3c2)cc1	88.8*	-2.2	·	-29.6	-11.4	92.1*	-9.3	101.3*
CC(C)[C@@H]1CC[C@@H](C)C[C@H]1O	6.3	-5.0	·	-7.1	7.1	1.5	·	·
O=C(Nc1ccc(N2CCN(C(=O)c3ccccc3)CC2)cc1)c1ccc2c(c1)OCCO2	-127.8	22.2	12.8	-15.6	39.8	-119.9	·	·
CCN(CC(=O)Nc1ccc(NC(C)=O)cc1)C(=O)C1(c2ccc(Cl)cc2)CCC1	16.9	12.3	·	-53.6	12.6	50.9*	31.8	1.3
COC(=O)c1cc(=O)n(Cc2ccc3c(c2)OCO3)c(=Nc2ccc(F)c(Cl)c2)s1	57.1*	-15.3	11.5	44.3	60.7	53.2*	6.1	58.9*
O=[N+]([O-])c1ccc(/C=N/NC(=S)Nc2ccc(Cl)cc2Cl)s1	60.5*	0.0	40.4	-2.2	3.9	-29.5	·	·	Mdm2-MdmX confirm=84.5*
CCN(CC)c1ccc(CN2CCCCCC2)cc1	9.8	-3.3	-3.2	10.0	-0.6	19.6	·	·
Nc1cc(C(=O)OCC(=O)N2CCC(Cc3ccccc3)CC2)ccc1Cl	-27.7	-7.6	0.5	-4.1	-16.8	-2.0	·	·
CC(C)(C)c1ccc(Oc2ccc(NC(=O)c3ccccc3C(=O)O)cn2)cc1	12.4	-11.8	·	9.8	44.1	56.0*	51.0*	34.6
S=C1Nc2ccccc2CS1	5.2	-0.7	·	-14.9	2.3	11.5	·	·
COc1ccc([N+](=O)[O-])cc1NC(=O)c1cn(-c2ccc(C)c(C)c2)c(=O)c2ccccc12	13.2	-9.3	9.5	8.0	1.9	16.8	·	·
OCCCNc1c2ccccc2nc2ccccc12	103.6*	6.1	83.0*	-126.0	-16.1	6.3	·	·	Mdm2-MdmX confirm=96.7*
COc1cccc(NC(=O)N(C)C[C@H]2Oc3cc(C#Cc4ccncc4)ccc3S(=O)(=O)N([C@H](C)CO)C[C@H]2C)c1	17.1	-15.9	·	-2.3	-15.8	43.0*	18.9	38.1
CNC(=O)NC(=O)COC(=O)CCCSc1nc2ccccc2s1	9.7	9.4	20.8	-13.2	20.3	64.2*	84.7*	56.7*
O=C(c1ccccc1)c1cc(Cl)ccc1N1C(=O)C=CC1=O	105.4*	-14.2	83.6*	58.0*	?	75.0*	78.4*	-10.8
COc1ccc(C)cc1Nc1n[n+](C)c(-c2c3ccccc3cc3ccccc23)s1	-6.4	1.6	-24.3	5.1	-24.0	-24.8	·	·
SMILES	Peg3 prom inh	KKLEB tox	TRPM1 prom inh	CF NFkB block	Shn3 3UTR inh	HIF-2a inh	HIF-2a inh conf	HIF-1a counter	others
Cn1ncc2c(N3CCN(c4ccccc4F)CC3)ncnc21	-18.7	11.5	-18.4	5.7	22.1	-57.2	·	·
Cc1ccc(O)c(C=Nc2cc(C)ccc2O)c1	-17.3	26.4	12.4	-1.7	16.2	-208.2	·	·
COc1ccc(/C=C/C(=O)c2ccc3c4c(cccc24)CC3)cc1	24.6	-42.0	-51.8	16.3	-20.5	-28.1	·	·
CN(C)Cc1c(O)ccc2c1O/C(=C\C=C\c1ccccc1)C2=O	20.8	13.8	93.0*	7.6	45.1	11.2	·	·	Mdm2-MdmX confirm=11.0
Cc1cccc([C@@H]2[C@@H]3C(=O)N(Cc4ccccc4)C(=O)[C@@H]3[C@]3(Cc4ccc(Cl)cc4)C(=O)N(c4ccc(Br)cc4)C(=O)N23)c1	6.7	-12.2	-5.8	4.6	2.1	6.1	·	·	Mdm2-MdmX confirm=101.7*
CC1CN(CCc2ccccc2)c2nc3c(c(=O)n(C)c(=O)n3C)n2C1 (stereo not drawn)	19.4	-22.2	-12.4	6.7	-5.2	18.4	·	·
Cc1ccccc1C(=O)Nc1ccc2c(c1)OCCO2	-56.1	0.2	9.5	11.9	3.9	-47.5	·	·
CCOc1ccc2nc(Cl)c(C3CC(c4ccco4)=NN3S(C)(=O)=O)cc2c1 (stereo not drawn)	1.4	-9.1	-3.0	1.1	2.2	44.8*	-3.2	35.3
C[C@H](CO)N1C[C@H](C)[C@@H](CN(C)S(C)(=O)=O)Oc2c(NC(=O)Nc3ccc4c(c3)OCO4)cccc2C1=O	-26.3	-11.1	-11.5	-25.2	-15.2	-21.3	·	·
Cc1cccc(C)c1NC(=O)C(c1ccnc2ccccc12)N1CCN(CCN(C)C)CC1 (stereo not drawn)	·	·	·	·	·	15.3	·	·
Cc1ccc(-c2cc(C(=O)N3CC(C)CC(C)C3)c3ccccc3n2)o1 (stereo not drawn)	-6.5	0.1	-9.5	4.5	9.6	44.1*	-41.2	28.9
Cn1ccsc1=NC(=O)c1ccc(Cl)c([N+](=O)[O-])c1	-147.2	4.0	-59.5	-3.3	-60.0	-113.2	·	·
CCc1ncc(CN2CCCCC2C(=O)Nc2ccc(Oc3ccccc3)nc2)cn1 (stereo not drawn)	-2.5	12.1	-4.3	12.0	1.8	4.1	·	·
COc1cccc(CNc2ncnc3cc(OC)c(OC)cc23)c1	20.7	0.9	1.5	8.5	16.5	22.0	·	·
CN1CCN(C(=S)C(=O)Nc2ccc(Br)cc2)CC1	-16.0	2.3	1.4	12.2	1.4	-14.2	·	·
COc1ccc(-n2nnnc2S(=O)(=O)CC(=O)N2CCCCC2)cc1	102.8*	-53.6*	73.9*	82.7*	91.8*	90.4*	17.5	-4.7
Cc1noc(/C=C/c2cccnc2)c1[N+](=O)[O-]	39.4	9.6	-2.5	-15.4	2.0	47.7*	36.8	56.2*
